Assay [1] has as its target Serine/threonine-protein kinase 33 (Homo sapiens) (UniProt Q9BYT3). As to conditions: at 1 µM.
For assay [2] the target is unchanged. The conditions noted are these: at 10 µM.
The target in assay [3] is Serine/threonine-protein kinase PLK2 (Homo sapiens) (UniProt Q9NYY3). The conditions noted are these: at 1 µM.
Assay [4] has the same target. The conditions noted are these: at 10 µM.
Assay [5] addresses Tyrosine-protein kinase SYK (Homo sapiens) (UniProt P43405). The conditions noted are these: at 1 µM.
For assay [6] the target is unchanged. The conditions noted are these: at 10 µM.
Assay [7] has as its target T1, Mitogen-activated protein kinase kinase kinase 7 (Homo sapiens) (UniProt O43318).
T1 sequence (whole entry): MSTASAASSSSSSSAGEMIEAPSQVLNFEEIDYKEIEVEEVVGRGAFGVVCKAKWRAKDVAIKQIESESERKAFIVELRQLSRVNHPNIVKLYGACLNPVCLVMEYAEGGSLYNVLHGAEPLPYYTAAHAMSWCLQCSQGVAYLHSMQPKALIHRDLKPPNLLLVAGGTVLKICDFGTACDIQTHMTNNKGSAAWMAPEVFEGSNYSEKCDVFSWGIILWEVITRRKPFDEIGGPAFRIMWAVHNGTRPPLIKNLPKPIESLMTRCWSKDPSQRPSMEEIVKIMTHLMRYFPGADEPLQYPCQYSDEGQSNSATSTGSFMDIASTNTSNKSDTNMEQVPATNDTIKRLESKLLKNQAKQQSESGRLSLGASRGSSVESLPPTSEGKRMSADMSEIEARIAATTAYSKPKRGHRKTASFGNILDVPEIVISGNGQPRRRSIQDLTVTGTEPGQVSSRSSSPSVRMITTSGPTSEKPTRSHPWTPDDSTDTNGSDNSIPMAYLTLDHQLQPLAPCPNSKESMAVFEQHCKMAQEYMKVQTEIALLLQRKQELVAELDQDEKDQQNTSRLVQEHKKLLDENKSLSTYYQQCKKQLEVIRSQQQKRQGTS
As to conditions: at 1 µM.

Assay [8] has as its target T1, Mitogen-activated protein kinase kinase kinase 7 (Homo sapiens). As to conditions: at 10 µM.
Assay [9] deals with T2, Serine/threonine-protein kinase TAO1 (Homo sapiens) (UniProt Q7L7X3).
T2 sequence (whole entry): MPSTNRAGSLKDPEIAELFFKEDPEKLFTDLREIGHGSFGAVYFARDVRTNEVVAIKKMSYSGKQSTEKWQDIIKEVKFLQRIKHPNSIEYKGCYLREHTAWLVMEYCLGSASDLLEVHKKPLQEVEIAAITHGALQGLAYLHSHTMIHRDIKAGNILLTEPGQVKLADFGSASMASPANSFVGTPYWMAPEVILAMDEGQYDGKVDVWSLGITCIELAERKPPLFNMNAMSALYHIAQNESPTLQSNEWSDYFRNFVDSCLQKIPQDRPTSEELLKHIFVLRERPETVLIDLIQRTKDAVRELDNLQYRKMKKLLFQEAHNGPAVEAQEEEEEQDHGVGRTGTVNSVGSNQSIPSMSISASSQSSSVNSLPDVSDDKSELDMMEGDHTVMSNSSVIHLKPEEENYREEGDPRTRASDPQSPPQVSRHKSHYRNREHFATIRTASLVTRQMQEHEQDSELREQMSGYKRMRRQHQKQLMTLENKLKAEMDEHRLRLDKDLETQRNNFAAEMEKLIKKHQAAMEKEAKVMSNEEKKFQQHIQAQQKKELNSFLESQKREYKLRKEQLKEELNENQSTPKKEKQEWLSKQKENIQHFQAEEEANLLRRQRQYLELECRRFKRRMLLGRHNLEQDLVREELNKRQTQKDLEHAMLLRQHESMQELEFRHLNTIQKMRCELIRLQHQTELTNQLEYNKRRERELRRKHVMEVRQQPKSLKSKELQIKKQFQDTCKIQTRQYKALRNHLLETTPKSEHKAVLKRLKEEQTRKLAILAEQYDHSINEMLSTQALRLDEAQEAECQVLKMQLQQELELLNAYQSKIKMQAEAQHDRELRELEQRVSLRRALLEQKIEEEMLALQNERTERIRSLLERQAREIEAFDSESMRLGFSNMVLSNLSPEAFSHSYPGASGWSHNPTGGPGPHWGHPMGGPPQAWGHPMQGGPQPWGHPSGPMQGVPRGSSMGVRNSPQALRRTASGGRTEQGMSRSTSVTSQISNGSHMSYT
The conditions noted are these: at 1 µM.

For assay [10], the target named is T2, Serine/threonine-protein kinase TAO1 (Homo sapiens). The conditions noted are these: at 10 µM.
For assay [11], the target named is T3, Serine/threonine-protein kinase TAO2 (Homo sapiens) (UniProt Q9UL54).
T3 sequence (whole entry): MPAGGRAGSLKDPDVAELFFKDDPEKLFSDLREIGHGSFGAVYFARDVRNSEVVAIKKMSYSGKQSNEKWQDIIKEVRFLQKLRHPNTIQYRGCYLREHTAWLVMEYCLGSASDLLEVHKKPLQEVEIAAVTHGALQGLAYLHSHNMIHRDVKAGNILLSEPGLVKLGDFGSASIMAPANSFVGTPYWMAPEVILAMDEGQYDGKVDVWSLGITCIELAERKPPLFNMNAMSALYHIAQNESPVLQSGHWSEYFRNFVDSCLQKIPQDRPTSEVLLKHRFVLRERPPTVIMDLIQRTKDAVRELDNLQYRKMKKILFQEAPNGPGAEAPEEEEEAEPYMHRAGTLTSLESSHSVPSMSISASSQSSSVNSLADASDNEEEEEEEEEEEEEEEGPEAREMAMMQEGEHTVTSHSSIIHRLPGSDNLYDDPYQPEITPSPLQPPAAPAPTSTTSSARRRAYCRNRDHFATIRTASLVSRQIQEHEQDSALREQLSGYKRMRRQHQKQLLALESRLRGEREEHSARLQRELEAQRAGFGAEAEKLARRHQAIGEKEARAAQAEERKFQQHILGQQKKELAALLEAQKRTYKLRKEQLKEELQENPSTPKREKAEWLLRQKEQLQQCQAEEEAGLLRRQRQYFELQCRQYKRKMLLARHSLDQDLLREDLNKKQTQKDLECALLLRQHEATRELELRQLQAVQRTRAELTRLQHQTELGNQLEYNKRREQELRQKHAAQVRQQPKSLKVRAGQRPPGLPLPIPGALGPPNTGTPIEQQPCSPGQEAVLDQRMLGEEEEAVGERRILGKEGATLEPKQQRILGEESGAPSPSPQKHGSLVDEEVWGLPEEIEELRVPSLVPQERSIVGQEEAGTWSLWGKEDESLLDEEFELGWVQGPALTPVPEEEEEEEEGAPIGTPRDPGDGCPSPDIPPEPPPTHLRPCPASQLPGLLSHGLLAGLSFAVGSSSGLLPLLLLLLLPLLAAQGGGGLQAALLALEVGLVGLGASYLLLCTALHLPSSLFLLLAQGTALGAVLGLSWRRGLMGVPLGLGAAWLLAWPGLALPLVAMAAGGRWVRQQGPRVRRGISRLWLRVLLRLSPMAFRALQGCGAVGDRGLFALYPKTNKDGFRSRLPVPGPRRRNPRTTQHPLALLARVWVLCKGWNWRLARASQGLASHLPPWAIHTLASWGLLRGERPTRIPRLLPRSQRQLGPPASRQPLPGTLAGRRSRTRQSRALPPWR
The conditions noted are these: at 1 µM.

Assay [12] deals with T3, Serine/threonine-protein kinase TAO2 (Homo sapiens). The conditions noted are these: at 10 µM.
The target of assay [13] is T4, Serine/threonine-protein kinase TAO3 (Homo sapiens) (UniProt Q9H2K8).
T4 sequence (whole entry): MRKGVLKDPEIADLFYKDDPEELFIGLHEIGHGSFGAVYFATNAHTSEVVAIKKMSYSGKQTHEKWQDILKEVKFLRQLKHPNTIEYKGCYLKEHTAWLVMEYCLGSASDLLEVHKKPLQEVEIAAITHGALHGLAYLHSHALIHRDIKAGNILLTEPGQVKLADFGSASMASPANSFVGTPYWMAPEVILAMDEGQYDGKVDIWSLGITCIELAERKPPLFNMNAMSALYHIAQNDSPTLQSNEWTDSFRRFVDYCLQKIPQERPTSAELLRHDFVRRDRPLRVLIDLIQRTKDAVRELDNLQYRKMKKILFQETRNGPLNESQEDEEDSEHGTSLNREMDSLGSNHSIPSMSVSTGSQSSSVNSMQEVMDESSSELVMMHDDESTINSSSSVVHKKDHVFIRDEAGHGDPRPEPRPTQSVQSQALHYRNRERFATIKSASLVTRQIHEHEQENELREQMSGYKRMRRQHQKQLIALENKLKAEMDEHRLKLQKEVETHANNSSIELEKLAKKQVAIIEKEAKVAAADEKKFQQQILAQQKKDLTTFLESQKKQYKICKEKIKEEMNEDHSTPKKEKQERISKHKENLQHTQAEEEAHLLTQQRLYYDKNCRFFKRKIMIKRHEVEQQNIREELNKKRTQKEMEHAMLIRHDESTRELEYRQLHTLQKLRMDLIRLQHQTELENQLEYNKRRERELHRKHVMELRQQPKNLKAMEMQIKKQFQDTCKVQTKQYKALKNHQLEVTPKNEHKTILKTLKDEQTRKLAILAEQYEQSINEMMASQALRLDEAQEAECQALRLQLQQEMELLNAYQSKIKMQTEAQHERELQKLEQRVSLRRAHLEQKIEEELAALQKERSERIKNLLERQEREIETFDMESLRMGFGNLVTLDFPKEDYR
The conditions noted are these: at 1 µM.

The target of assay [14] is T4, Serine/threonine-protein kinase TAO3 (Homo sapiens). The conditions noted are these: at 10 µM.
Assay [15] has as its target T5, Serine/threonine-protein kinase TBK1 (Homo sapiens) (UniProt Q9UHD2).
T5 sequence (whole entry): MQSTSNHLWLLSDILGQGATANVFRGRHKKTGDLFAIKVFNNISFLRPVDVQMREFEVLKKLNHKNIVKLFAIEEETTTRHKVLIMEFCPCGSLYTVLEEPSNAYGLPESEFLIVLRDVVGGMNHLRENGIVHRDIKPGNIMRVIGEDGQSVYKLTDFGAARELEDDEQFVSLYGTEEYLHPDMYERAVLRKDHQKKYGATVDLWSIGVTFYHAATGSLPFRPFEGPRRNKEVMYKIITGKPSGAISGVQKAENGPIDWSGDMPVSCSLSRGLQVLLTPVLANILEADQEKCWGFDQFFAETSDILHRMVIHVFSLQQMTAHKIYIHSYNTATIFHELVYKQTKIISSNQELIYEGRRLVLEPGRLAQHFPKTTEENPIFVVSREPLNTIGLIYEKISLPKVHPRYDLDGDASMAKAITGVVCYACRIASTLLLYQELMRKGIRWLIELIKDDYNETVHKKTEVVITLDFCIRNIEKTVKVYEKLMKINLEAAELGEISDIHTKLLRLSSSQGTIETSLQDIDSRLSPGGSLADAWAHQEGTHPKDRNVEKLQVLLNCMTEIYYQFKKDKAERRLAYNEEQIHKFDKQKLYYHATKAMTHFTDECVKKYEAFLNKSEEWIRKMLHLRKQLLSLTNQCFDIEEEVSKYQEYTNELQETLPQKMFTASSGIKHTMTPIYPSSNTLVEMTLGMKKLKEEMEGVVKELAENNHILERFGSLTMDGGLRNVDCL
As to conditions: at 1 µM.

The target of assay [16] is T5, Serine/threonine-protein kinase TBK1 (Homo sapiens). As to conditions: at 10 µM.
Assay [17] concerns the target T6, TGF-beta receptor type-1 (Homo sapiens) (UniProt P36897).
T6 sequence (whole entry): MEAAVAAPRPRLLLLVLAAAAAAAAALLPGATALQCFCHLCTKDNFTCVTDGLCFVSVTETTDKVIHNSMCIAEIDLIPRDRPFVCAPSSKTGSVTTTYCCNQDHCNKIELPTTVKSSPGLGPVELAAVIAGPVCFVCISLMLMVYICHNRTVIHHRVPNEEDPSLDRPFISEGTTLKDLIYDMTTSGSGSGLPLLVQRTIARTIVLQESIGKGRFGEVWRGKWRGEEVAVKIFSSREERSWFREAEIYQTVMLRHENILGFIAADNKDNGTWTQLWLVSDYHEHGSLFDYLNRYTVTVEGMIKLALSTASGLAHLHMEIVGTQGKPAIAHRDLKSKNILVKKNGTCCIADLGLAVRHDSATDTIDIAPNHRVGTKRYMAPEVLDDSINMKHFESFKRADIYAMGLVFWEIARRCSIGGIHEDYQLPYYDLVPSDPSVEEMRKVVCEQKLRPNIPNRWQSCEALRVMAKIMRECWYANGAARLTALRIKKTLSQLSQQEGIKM
As to conditions: at 1 µM.

The target in assay [18] is T6, TGF-beta receptor type-1 (Homo sapiens). As to conditions: at 10 µM.
Assay [19] has as its target Insulin-like growth factor 1 receptor (Homo sapiens) (UniProt P08069). The conditions noted are these: at 1 µM.
Assay [20] has the same target. The conditions noted are these: at 10 µM.

Insulin-like growth factor 1 receptor (Homo sapiens), sequence (P08069 31-736 limits assumed): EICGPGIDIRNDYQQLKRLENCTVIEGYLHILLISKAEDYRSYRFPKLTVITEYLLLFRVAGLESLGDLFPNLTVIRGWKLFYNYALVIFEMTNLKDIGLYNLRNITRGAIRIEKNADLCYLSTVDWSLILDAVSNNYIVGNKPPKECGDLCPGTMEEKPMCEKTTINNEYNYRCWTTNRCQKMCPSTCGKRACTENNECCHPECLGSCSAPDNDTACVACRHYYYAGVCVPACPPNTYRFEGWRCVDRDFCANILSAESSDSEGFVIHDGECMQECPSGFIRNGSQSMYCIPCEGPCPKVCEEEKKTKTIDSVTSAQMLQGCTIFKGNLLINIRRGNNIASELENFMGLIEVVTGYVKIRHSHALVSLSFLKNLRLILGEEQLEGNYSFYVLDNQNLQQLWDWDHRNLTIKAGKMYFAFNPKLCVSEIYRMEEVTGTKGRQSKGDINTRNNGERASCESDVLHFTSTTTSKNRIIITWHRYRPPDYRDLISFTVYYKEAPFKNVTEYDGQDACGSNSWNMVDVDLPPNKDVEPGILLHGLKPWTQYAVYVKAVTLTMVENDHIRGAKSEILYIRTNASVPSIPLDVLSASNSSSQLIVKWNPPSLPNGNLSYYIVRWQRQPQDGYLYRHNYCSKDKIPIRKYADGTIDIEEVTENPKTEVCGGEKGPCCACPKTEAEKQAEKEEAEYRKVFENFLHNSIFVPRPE
Insulin-like growth factor 1 receptor (Homo sapiens), sequence (P08069 741-1367 limits assumed): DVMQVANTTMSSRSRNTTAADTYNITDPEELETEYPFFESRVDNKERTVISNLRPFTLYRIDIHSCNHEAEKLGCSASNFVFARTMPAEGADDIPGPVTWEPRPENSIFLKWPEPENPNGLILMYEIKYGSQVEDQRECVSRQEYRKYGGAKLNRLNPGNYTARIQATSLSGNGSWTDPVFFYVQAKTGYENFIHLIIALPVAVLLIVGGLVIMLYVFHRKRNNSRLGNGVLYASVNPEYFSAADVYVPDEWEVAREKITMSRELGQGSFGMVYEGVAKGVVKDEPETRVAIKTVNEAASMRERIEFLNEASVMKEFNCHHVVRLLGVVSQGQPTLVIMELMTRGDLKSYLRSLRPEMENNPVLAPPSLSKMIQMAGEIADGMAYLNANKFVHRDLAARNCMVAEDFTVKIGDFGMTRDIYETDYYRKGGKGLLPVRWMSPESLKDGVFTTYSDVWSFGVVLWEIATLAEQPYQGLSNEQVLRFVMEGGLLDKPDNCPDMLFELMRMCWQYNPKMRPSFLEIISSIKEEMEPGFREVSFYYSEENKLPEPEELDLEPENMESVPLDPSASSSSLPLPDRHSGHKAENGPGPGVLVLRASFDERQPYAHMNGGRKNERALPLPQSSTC
Serine/threonine-protein kinase PLK2 (Homo sapiens), sequence (Q9NYY3 whole entry, looked up): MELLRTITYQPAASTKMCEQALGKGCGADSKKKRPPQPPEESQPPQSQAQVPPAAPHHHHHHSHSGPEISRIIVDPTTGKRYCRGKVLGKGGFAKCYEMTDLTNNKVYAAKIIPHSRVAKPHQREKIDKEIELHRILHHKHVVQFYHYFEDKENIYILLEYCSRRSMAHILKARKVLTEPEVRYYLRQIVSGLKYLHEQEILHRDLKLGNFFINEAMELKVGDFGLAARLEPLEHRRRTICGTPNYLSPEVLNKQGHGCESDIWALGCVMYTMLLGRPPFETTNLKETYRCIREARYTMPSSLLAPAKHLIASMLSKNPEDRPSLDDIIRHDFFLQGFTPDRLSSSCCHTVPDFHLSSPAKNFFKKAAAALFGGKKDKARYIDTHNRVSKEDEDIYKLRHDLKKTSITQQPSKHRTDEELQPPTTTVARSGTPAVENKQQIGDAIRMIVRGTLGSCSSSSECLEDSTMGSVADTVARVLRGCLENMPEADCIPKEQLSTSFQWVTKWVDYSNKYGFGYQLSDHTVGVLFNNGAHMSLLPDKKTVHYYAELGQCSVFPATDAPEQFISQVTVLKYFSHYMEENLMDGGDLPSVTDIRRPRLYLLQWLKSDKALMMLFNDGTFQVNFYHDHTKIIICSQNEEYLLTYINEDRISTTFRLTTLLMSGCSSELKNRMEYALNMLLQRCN
Serine/threonine-protein kinase 33 (Homo sapiens), sequence (Q9BYT3 whole entry, looked up): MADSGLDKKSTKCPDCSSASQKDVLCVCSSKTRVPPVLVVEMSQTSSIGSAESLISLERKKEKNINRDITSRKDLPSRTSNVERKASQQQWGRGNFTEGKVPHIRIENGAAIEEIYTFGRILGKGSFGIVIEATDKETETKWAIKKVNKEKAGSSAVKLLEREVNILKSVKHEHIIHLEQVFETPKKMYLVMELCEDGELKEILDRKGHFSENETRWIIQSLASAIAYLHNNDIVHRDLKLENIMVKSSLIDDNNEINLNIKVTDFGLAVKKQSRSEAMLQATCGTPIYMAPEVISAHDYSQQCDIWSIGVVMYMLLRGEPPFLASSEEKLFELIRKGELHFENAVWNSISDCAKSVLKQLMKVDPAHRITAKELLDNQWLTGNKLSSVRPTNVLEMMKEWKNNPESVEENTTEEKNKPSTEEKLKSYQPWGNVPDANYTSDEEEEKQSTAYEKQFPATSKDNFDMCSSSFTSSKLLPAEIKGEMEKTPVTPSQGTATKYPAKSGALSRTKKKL

Consider `O=c1[nH]c2ccccc2n1C1CCN(Cc2ccc(-c3nc4cc5[nH]cnc5cc4nc3-c3ccccc3)cc2)CC1`, for which the residual activity stood at 100% in assay [1]; 95% in assay [2]; 91% in [3]; 92% in assay [4]; 125% in assay [5]; 76% in assay [6]. In addition, the residual activity in assay [7] amounted to 97%; in assay [8] it was 96%; in assay [9] it was 102%; in assay [10], 65%; in assay [11], 101%; in assay [12], 56%. The residual activity came to 93% in [13]; 66% in assay [14]; 82% in assay [15]; 68% in [16]; 91% in assay [17]; 87% in assay [18]. The residual activity came to 98% in assay [19] and 80% in assay [20].

Take `CC(C)(C)c1cc(C=C(C#N)C#N)cc(Br)c1O`: the residual activity in [1] stood at 110%; in assay [2] it was 108%; in assay [4], 67%; in [5], 128%; in [7] it was 104%; in [8], 103%. In addition, the residual activity turned out to be 112% in assay [9]; 70% in [10]; 113% in assay [11]; 103% in assay [12]; 101% in assay [13]; 97% in assay [14]. Moreover, the residual activity in assay [15] stood at 103%; in assay [17] it was 97%; in assay [18] it was 97%; in assay [19], 105%; in [20], 104%.

The record behind these values is ChEMBL document CHEMBL2218924, “A broad activity screen in support of a chemogenomic map for kinase signalling research and drug discovery” (Biochem J, 2013).
